# Results reported in PubChem BioAssay (NCATS).
# Values without a mark were called inactive. Unless noted, calls follow the shape of the dose curve; as a rule, active = well fitted curve in either direction with a large enough effect (not every such curve was filed as active); inconclusive = small, poorly fitted or top-dose-only effect, or another doubt; inactive = flat fitted curve, though single readings scatter. Records with an inconclusive call do not appear.
# Test system: not listed separately
# Experiment: Stat Signaling Pathway (AID 446);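 also: ME-180 cervical cancer cells given 40 pM IL-6 alongside compound; SIE-controlled beta-lactamase reporter measured as 460/530 nm FRET emission ratio; % is scaled to controls: 0 for no effect and ±100 for the full control effect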
# Settings: ME-180 SIE beta-lactamase reporter, IL-6 stimulated, 5 h; at 17.2 µM (top of the series) unless noted
# In short: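 Screening format detects activators and inhibitors alike: ME-180 SIE-bla cells stimulated at 40 pM IL-6 for 5 hrs with compound, then dual-emission beta-lactamase read at 405 nm excitation.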
row,Compound,"activity, negative = inhibition"
1,C[N+](C)(C)CCN(Cc1cccs1)c1ccccn1,-4.68% [at 7.69 µM]
2,CCC1SC(N)=NC1=O (stereo not given),-1.83%
3,COC(=O)c1ccc(C2C(C(=O)c3cc4ccccc4o3)=C(O)C(=O)N2CCCN(C)C)cc1 (stereo not given),-11.4%
4,COC(=O)c1cc(=O)n2c(-c3ccc(OC)cc3)csc2n1,5.85%
5,Cc1ccc(-c2ccc(/C=N/c3ncn[nH]3)o2)cc1Cl,-7.79%
6,COc1ccc(C2C(C#N)=C(SC)NC3=C2C(=O)CC(C)(C)C3)cc1 (stereo not given),-6.08%
7,CCCCCNC(=O)C(C#N)c1nc2ccccc2nc1N1CC(C)OC(C)C1 (stereo not given),-11.4%
8,Cn1c(=O)[nH]c2cc(Cl)cnc21,5.04%
9,O=c1cc(-c2ccco2)nc(-c2cccs2)o1,8.1%
10,CCOC(=O)c1[nH]c2ccc(F)cc2c1N=C(C)N(CC)CC,5.12%
11,CCOC(=O)c1c(C)[nH]c(/C(C)=N/O)c1C,-8.45%
12,CSc1nc2[nH]c3c(c2c2nnnn12)CCCC3,-10.8%
13,CCOC(=O)C1=C(C)NC(C)=C(C(=O)OC)[C@@H]1c1cccc(Cl)c1Cl,-13.3%
14,Cc1cccc(NC(=O)c2cc(N3CCOCC3)nc3ccccc23)c1,-0.239%
15,CCOC(=O)C1=Nc2ccccc2C1=[N+]=[N-],-23.9%
16,CN1C[C@@H](C(=O)N[C@]2(C)O[C@]3(O)[C@H]4CCCN4C(=O)[C@H](Cc4ccccc4)N3C2=O)C[C@H]2c3cccc4[nH]cc(c34)C[C@@H]21,-18.4% [at 38 µM]
17,CCCCc1cc(=O)oc2c(CN(C)C)c(O)c(Cl)cc12,14.1%
18,NC(=O)/C(=C\c1ccncc1)c1cccc2ccccc12,-3.8% [at 7.69 µM]
19,CC(C)Cn1nc(NC(=O)C(C)(C)C)c2cc3ccccc3nc21,-6.46%
20,CC(C)CSc1nc(N2CCOCC2)c2c(c1C#N)CC(C)(C)SC2,2.55%

row,Compound,"activity, negative = inhibition"
1,COC(=O)CSc1nc(-c2cccs2)ccc1C#N,-2.18%
2,Nc1nnnn1/N=C/c1ccco1,-1.38%
3,O=C(NC1CCCCC1)N1CCSC1=Nc1ccccc1,-11.7%
4,CCOC(=O)C1=C(C)NC(C)=C(C(=O)OC)[C@H]1c1cccc(Cl)c1Cl,-0.0099% [at 38 µM]
5,C[C@H](CCC(=O)O)[C@H]1CC[C@@H]2[C@H]3CC[C@H]4C[C@@H](O)CC[C@@]4(C)[C@H]3CC[C@]21C,-1.14%
6,Cc1cc(C(C)(C)CC(C)(C)C)ccc1OCCOCC[N+](C)(C)Cc1ccccc1,4.17%
7,CC[C@H](c1ccccc1)c1cc(C(C)(C)C)cc(C(C)(C)C)c1O,3.9% [at 7.69 µM]
8,Cn1c(=O)c2c3c(sc2n2c(SCc4ccccc4)nnc12)CCCC3,-27.8%
9,CC(=O)N/C(=N/c1nc(C)cc(C)n1)Nc1ccc(NC(C)=O)cc1,-1.02%
10,Cc1cccc(N(Cc2cc3ccccc3[nH]c2=O)C(=O)c2ccco2)c1C,-17%
11,CC(C)Cc1nc(N2CCCCC2)c(C#N)c2c1CCC2,9.01%
12,Cc1nnc(C)n1/N=C/c1cc(Br)cc(Br)c1O,-19.2%
13,O[Si@](CCCN1CCCCC1)(c1ccc(F)cc1)C1CCCCC1,1.42% [at 38 µM]
14,C[N+](C)(C)[C@@H](C1=CCCC1=O)c1ccccc1,-12.6% [at 7.69 µM]
15,O=C(Nc1nnc(SCc2ccccc2F)s1)c1ccco1,-4.78%
16,COC(=O)c1ccc(Oc2nc3ccccc3n3c(C)nnc23)cc1,4.74%
17,CC(C)(C#N)C(C)(C)c1nn[nH]n1,8.72%
18,CCCCCCCCN[C@@H](C)[C@H](O)c1ccc(SC(C)C)cc1,7.39%
19,Oc1c(C=Nc2cccnc2)sc2ccccc12,-3.68%
20,CC(=O)O[C@@H]1[C@H]([N+]2(C)CCCCC2)C[C@@H]2[C@@H]3CC[C@@H]4C[C@@H](OC(C)=O)[C@H]([N+]5(C)CCCCC5)C[C@@]4(C)[C@H]3CC[C@]21C,18.1% [at 38 µM]

# Molecular target: Glucocorticoid receptor (Homo sapiens) (UniProt P04150)
# Experiment: GR-GFP Redistribution (AID 450;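 active = compounds whose dose series gives a full or clear partial fitted curve of increased nuclear translocation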; also: potency is read from the fitted curve at half-maximal effect)
# Settings: U2OS GR-GFP nuclear translocation, laser cytometry, 2 h; series mostly up to 20.6 µM
# Glucocorticoid receptor (Homo sapiens), sequence (P04150 whole entry, looked up): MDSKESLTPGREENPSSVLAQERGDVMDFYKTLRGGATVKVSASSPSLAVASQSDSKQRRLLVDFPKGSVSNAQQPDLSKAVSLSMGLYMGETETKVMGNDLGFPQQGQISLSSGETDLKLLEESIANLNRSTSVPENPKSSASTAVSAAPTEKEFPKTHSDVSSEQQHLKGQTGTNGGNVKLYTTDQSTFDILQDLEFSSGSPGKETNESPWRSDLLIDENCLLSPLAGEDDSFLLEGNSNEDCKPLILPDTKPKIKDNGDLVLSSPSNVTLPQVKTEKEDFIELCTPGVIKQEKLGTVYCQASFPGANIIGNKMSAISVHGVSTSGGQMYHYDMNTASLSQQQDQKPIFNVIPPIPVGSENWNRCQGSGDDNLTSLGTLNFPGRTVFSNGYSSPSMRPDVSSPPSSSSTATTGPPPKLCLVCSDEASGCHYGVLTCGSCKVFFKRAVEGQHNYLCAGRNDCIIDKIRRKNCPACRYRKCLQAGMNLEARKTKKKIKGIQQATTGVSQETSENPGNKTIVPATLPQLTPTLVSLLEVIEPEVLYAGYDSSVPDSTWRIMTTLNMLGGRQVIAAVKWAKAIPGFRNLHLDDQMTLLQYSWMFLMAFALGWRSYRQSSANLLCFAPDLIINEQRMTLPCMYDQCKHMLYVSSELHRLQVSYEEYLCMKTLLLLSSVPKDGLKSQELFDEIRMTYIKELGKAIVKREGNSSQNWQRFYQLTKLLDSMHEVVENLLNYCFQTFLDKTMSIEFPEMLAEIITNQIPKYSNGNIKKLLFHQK
row,Compound,Potency [µM]
1,C[N+](C)(C)CCN(Cc1cccs1)c1ccccn1,> 46
2,CCC1SC(N)=NC1=O (stereo not given),> 20.6
3,COC(=O)c1ccc(C2C(C(=O)c3cc4ccccc4o3)=C(O)C(=O)N2CCCN(C)C)cc1 (stereo not given),> 20.6
4,COC(=O)c1cc(=O)n2c(-c3ccc(OC)cc3)csc2n1,> 20.6
5,Cc1ccc(-c2ccc(/C=N/c3ncn[nH]3)o2)cc1Cl,> 20.6
6,COc1ccc(C2C(C#N)=C(SC)NC3=C2C(=O)CC(C)(C)C3)cc1 (stereo not given),> 20.6
7,CCCCCNC(=O)C(C#N)c1nc2ccccc2nc1N1CC(C)OC(C)C1 (stereo not given),> 20.6
8,Cn1c(=O)[nH]c2cc(Cl)cnc21,> 20.6
9,O=c1cc(-c2ccco2)nc(-c2cccs2)o1,> 20.6
10,CCOC(=O)c1[nH]c2ccc(F)cc2c1N=C(C)N(CC)CC,> 20.6
11,CCOC(=O)c1c(C)[nH]c(/C(C)=N/O)c1C,> 20.6
12,CSc1nc2[nH]c3c(c2c2nnnn12)CCCC3,> 20.6
13,CCOC(=O)C1=C(C)NC(C)=C(C(=O)OC)[C@@H]1c1cccc(Cl)c1Cl,> 20.6
14,Cc1cccc(NC(=O)c2cc(N3CCOCC3)nc3ccccc23)c1,> 20.6
15,CCOC(=O)C1=Nc2ccccc2C1=[N+]=[N-],> 20.6
16,CN1C[C@@H](C(=O)N[C@]2(C)O[C@]3(O)[C@H]4CCCN4C(=O)[C@H](Cc4ccccc4)N3C2=O)C[C@H]2c3cccc4[nH]cc(c34)C[C@@H]21,> 46
17,CCCCc1cc(=O)oc2c(CN(C)C)c(O)c(Cl)cc12,> 20.6
18,NC(=O)/C(=C\c1ccncc1)c1cccc2ccccc12,> 46
19,CC(C)Cn1nc(NC(=O)C(C)(C)C)c2cc3ccccc3nc21,> 20.6
20,CC(C)CSc1nc(N2CCOCC2)c2c(c1C#N)CC(C)(C)SC2,> 20.6

row,Compound,Potency [µM]
1,COC(=O)CSc1nc(-c2cccs2)ccc1C#N,> 20.6
2,Nc1nnnn1/N=C/c1ccco1,> 20.6
3,O=C(NC1CCCCC1)N1CCSC1=Nc1ccccc1,> 20.6
4,CCOC(=O)C1=C(C)NC(C)=C(C(=O)OC)[C@H]1c1cccc(Cl)c1Cl,> 46
5,C[C@H](CCC(=O)O)[C@H]1CC[C@@H]2[C@H]3CC[C@H]4C[C@@H](O)CC[C@@]4(C)[C@H]3CC[C@]21C,> 20.6
6,Cc1cc(C(C)(C)CC(C)(C)C)ccc1OCCOCC[N+](C)(C)Cc1ccccc1,> 20.6
7,CC[C@H](c1ccccc1)c1cc(C(C)(C)C)cc(C(C)(C)C)c1O,> 46
8,Cn1c(=O)c2c3c(sc2n2c(SCc4ccccc4)nnc12)CCCC3,> 20.6
9,CC(=O)N/C(=N/c1nc(C)cc(C)n1)Nc1ccc(NC(C)=O)cc1,> 20.6
10,Cc1cccc(N(Cc2cc3ccccc3[nH]c2=O)C(=O)c2ccco2)c1C,> 20.6
11,CC(C)Cc1nc(N2CCCCC2)c(C#N)c2c1CCC2,> 20.6
12,Cc1nnc(C)n1/N=C/c1cc(Br)cc(Br)c1O,> 20.6
13,O[Si@](CCCN1CCCCC1)(c1ccc(F)cc1)C1CCCCC1,> 46
14,C[N+](C)(C)[C@@H](C1=CCCC1=O)c1ccccc1,> 46
15,O=C(Nc1nnc(SCc2ccccc2F)s1)c1ccco1,> 20.6
16,COC(=O)c1ccc(Oc2nc3ccccc3n3c(C)nnc23)cc1,> 20.6
17,CC(C)(C#N)C(C)(C)c1nn[nH]n1,> 20.6
18,CCCCCCCCN[C@@H](C)[C@H](O)c1ccc(SC(C)C)cc1,> 20.6
19,Oc1c(C=Nc2cccnc2)sc2ccccc12,> 20.6
20,CC(=O)O[C@@H]1[C@H]([N+]2(C)CCCCC2)C[C@@H]2[C@@H]3CC[C@@H]4C[C@@H](OC(C)=O)[C@H]([N+]5(C)CCCCC5)C[C@@]4(C)[C@H]3CC[C@]21C,> 46
